# Source: PubChem BioAssay (Tox21)
# “And” between values parts separate entries of the source, which are not always exact repeats. Equal entries are not always repeated. Records with an inconclusive call do not appear. A call without a number means that no potency is given here. The source made the active and inactive calls. Calls come from the whole dose curve.
# Experiment: qHTS assay to identify small molecule agonists of the hypoxia (HIF-1) signaling pathway - cell viability counter screen (AID 1224844); note: nearly all actives have a fitted effect of over 50% in size
# Details: HRE-bla ME-180 viability, CellTiter-Glo luminescence, 17 h; series mostly up to 76.8 µM
# Source text: National Center for Advancing Translational Sciences [NCATS]
# NIH Chemical Genomics Center [NCGC]
# U.S. Environmental Protection Agency [EPA]
# National Institutes of Environmental Health Sciences [NIEHS]
# National Toxicology Program [NTP]
# U.S. Food and Drug Administration [FDA]
# Hypoxia-inducible factor-1 (HIF-1) is the major hypoxia-regulated transcription factor that controls cellular responses to low oxygen concentration. HIF-1 is composed of two subunits: hypoxia responsive HIF-1-alpha and constitutively expressed HIF-1-beta, which is also known as aryl hydrocarbon receptor nuclear translocator. During hypoxic conditions, HIF-1-alpha heterodimerizes with HIF-1-beta and translocates into the nucleus where the HIF-1 complex binds to the hypoxia-response element (HRE) and activates expression of target genes such as VEGF (vascular endothelial growth factor). The HIF-1 pathway is essential to normal growth and development, and is involved in the pathophysiology of cancer, inflammation, and ischemia.
# Using a beta-lactamase reporter-gene under control of the hypoxia response element, a cell-based assay [CellSensor(TM) HRE-bla ME-180 from Life Technologies, Carlsbad, CA] was used to measure hypoxia-induced signaling. Tox21 10K library compounds were measured for their ability to induce the reporter gene activity. The cytotoxicity of the Tox21 compound library against HRE-bla ME-180 cell line was tested in parallel by measuring cell viability using CellTiter-Glo assay (Promega, Madison, WI) in the same assay wells.
# Tox21 Assay Protocol Summary:
# HRE-bla ME-180 cells were dispensed at 2,000 cells per well in 6 uL of assay medium containing 0.5% dialyzed FBS into black wall/clear-bottom 1536-well plates using a Multidrop Combi (Thermo Scientific, Waltham, MA) dispenser. After the assay plates were incubated at 37C and 5% CO2 for 5 hrs, 23 nL of compounds dissolved in DMSO, positive controls or DMSO only was transferred to each well of the assay plate using a Pintool station (Kalypsys, San Diego, CA). The assay plates were incubated at 37C and 5% CO2 for 17 hrs. One uL of LiveBLAzerTM B/G FRET substrate (CCF4-AM) (Life Technologies) was added to each well using a Flying Reagent Dispenser (FRD, Aurora Discovery, San Diego, CA). After 2 hr incubation at room temperature, fluorescence intensity (405 nm excitation, 460 nm and 530 nm emissions) was measured using an Envision plate reader (PerkinElmer, Shelton, CT). For cytotoxicity, 4 ul/well of CellTiter-Glo reagent was added into the assay plates using an FRD. After 30 min incubation at room temperature, the luminescence intensity was measured using a ViewLux plate reader (PerkinElmer).
# Potency is the fitted concentration of half-maximal effect.
row,SMILES,Potency
1,Cc1ccc(CCl)cc1,inactive
2,COc1ccc(OC)c(CC(C)N)c1 (stereo not given),inactive
3,NC(=O)CCl,inactive
4,CCCCCCCCCCCCCCC(Br)C(=O)O (stereo not given),49 µM (active)
5,CC(C)OC(=O)C(O)(c1ccc(Cl)cc1)c1ccc(Cl)cc1,54.9 µM (active)
6,O=c1ssc(Cl)c1Cl,17.4 µM (active)
7,Cc1cccc(OP(=O)(Oc2cccc(C)c2)Oc2cccc(C)c2)c1,inactive
8,CC(C)[C@H](C(=O)O[C@H](C#N)c1cccc(Oc2ccccc2)c1)c1ccc(Cl)cc1,inactive
9,SCc1ccco1,inactive
10,C[C@H]1O[C@@H](O[C@H]2[C@@H](O)C[C@H](O[C@H]3[C@@H](O)C[C@H](O[C@H]4CC[C@@]5(C)[C@H](CC[C@@H]6[C@@H]5CC[C@]5(C)[C@@H](C7=CC(=O)OC7)CC[C@]65O)C4)O[C@@H]3C)O[C@@H]2C)C[C@H](O)[C@@H]1O,98.3 nM (active) and 190 nM (active)
11,BrC(Br)Br,inactive
12,C[C@@H](Oc1ccc(Cl)cc1Cl)C(=O)O,inactive
13,C[C@@H]1O[C@@H](O[C@@H]2C=C3CC[C@@H]4[C@H](CC[C@]5(C)[C@@H](c6ccc(=O)oc6)CC[C@]45O)[C@@]3(C)CC2)[C@H](O)[C@H](O)[C@H]1O,0.0268 µM (active)
14,C[C@@H]1CC[C@@]2(OC1)O[C@H]1[C@@H](O)[C@H]3[C@@H]4CC[C@H]5C[C@@H](O[C@@H]6O[C@H](CO)[C@H](O[C@@H]7O[C@H](CO)[C@@H](O)[C@H](O[C@@H]8OC[C@@H](O)[C@H](O)[C@H]8O)[C@H]7O[C@@H]7O[C@H](CO)[C@@H](O)[C@H](O[C@@H]8O[C@H](CO)[C@@H](O)[C@H](O)[C@H]8O)[C@H]7O)[C@H](O)[C@H]6O)[C@H](O)C[C@]5(C)[C@H]4CC[C@]3(C)[C@H]1[C@@H]2C,11.6 µM (active)
15,CC(C)CC(C)(c1ccc(O)cc1)c1ccc(O)cc1,inactive
16,C1CCC2CCCCC2C1 (stereo not given),inactive
17,CC(C)CCCCCOC(=O)c1ccccc1C(=O)OCCCCCC(C)C,inactive
18,CC(=O)Nc1ccc2c(c1)Cc1ccccc1-2,inactive
19,CC(=O)c1ccc(-c2ccccc2)cc1,inactive
20,CC(C)(C)OO,inactive

row,SMILES,Potency
1,Clc1ccc(CCC(Cn2ccnc2)Sc2c(Cl)cccc2Cl)cc1 (stereo not given),23.9 µM (active)
2,CC(O)C#N (stereo not given),inactive
3,COc1ccc([N+](=O)[O-])cc1O,inactive
4,CN(C)c1ccc(N=Nc2ccccc2)cc1,inactive
5,O=c1[nH]c2ccccc2n1C1CCN(CCCC(c2ccc(F)cc2)c2ccc(F)cc2)CC1,21.9 µM (active)
6,N#CCCSCCC#N,inactive
7,Oc1ccc(C(c2ccc(O)cc2)(C(F)(F)F)C(F)(F)F)cc1,inactive
8,COC12CC[C@@]3(C[C@@H]1C(C)(O)C(C)(C)C)[C@H]1Cc4ccc(O)c5c4[C@@]3(CCN1CC1CC1)[C@H]2O5 (stereo not given in full),34.4 µM (active)
9,c1ccc2cc3c(cc2c1)-c1cccc2cccc-3c12,inactive
10,COc1ccc(N)cc1N,inactive
11,CCCCN(CCCC)C(=S)[S-].CCCCN(CCCC)C(=S)[S-].[Zn+2],15.5 µM (active)
12,O=[N+]([O-])c1ccc(Oc2ccc(C(F)(F)F)cc2[N+](=O)[O-])cc1,inactive
13,CCCN(CC)CC1COC2(CCC(C(C)(C)C)CC2)O1 (stereo not given),inactive
14,c1ccc(OCC2CO2)cc1 (stereo not given),inactive
15,CCCN(CCC)c1c([N+](=O)[O-])cc(S(N)(=O)=O)cc1[N+](=O)[O-],37 µM (active)
16,CCOC(=O)C1(c2ccccc2)CCN(CCC(C#N)(c2ccccc2)c2ccccc2)CC1,inactive
17,C=CC(=O)N(C)C,inactive
18,CCc1ccccc1C,inactive
19,CCCCOP(=O)(CCCC)OCCCC,inactive
20,CC(C)(C)c1cc([N+](=O)[O-])cc(C(C)(C)C)c1O,inactive
